# From article PMC7862700, “An all-to-all approach to the identification of sequence-specific readers for epigenetic DNA modifications on cytosine”
# How the values were obtained:
# Assay in all cases: DAPPL (digital affinity profiling via proximity ligation, sequencing); 10 mM Tris-HCl pH 7.5, 50 mM NaCl, 1 mM DTT, 4% glycerol, room temperature, 30 min; GST-TFs on glutathione beads, 16-mer random dsDNA library, 0.1% formaldehyde crosslink after washing; high values mean tight binding
# Details in all cases: protein: recombinant; tags: N-terminal GST; dsDNA, one strand shown
# [1] = target: T1, ELK1 (Homo sapiens, UniProt P19419 1-428)
# T1 sequence: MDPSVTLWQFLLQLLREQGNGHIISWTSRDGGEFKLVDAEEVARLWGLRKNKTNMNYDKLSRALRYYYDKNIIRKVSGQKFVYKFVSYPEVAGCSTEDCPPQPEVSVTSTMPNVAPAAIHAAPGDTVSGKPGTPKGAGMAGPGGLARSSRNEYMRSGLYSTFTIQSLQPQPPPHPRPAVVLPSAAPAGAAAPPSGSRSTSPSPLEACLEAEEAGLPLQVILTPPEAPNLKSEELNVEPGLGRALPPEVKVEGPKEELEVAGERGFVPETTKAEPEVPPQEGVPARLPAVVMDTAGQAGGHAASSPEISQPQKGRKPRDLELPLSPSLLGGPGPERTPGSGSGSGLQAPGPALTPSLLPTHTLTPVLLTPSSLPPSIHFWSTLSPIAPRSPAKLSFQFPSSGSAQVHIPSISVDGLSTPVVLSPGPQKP
# Summary of the method: (§1)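 Beads coated with glutathione captured GST-fused human transcription factors that had been expressed in yeast, and the factors were then given DNA barcodes and pooled with a tag-only sample. The pools were incubated with 200 nmole of a random double-stranded 16-mer DNA library in Tris/NaCl/DTT/glycerol buffer for 30 min at room temperature, washed, crosslinked with 0.1% formaldehyde and proximity-ligated with BsaI/T4 ligase at 37 °C for 1 h. PCR amplification and Illumina NextSeq500 sequencing came last. Binding signal is each hexamer's read frequency for a factor divided by its frequency for the tag-only sample.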
# [2] = target: T2, GABPA (Homo sapiens, UniProt Q06546 1-454)
# T2 sequence: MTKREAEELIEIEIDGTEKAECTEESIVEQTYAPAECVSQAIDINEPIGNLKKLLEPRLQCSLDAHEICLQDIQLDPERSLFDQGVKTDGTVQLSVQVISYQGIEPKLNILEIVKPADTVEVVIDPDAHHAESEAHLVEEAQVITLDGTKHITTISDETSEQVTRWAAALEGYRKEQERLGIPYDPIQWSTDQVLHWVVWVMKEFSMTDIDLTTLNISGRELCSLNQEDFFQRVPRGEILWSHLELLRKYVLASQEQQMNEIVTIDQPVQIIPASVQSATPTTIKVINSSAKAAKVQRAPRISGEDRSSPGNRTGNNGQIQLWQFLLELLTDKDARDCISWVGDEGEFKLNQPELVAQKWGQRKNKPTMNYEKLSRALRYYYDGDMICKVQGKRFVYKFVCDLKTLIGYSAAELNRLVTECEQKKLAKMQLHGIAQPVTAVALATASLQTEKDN
# Summary of the method: as §1
# [3] = target: ELF1 (Homo sapiens, UniProt P32519 1-619)
# Summary of the method: as §1
# [4] = target: T3, EHF (Homo sapiens, UniProt Q9NZC4 1-300)
# T3 sequence: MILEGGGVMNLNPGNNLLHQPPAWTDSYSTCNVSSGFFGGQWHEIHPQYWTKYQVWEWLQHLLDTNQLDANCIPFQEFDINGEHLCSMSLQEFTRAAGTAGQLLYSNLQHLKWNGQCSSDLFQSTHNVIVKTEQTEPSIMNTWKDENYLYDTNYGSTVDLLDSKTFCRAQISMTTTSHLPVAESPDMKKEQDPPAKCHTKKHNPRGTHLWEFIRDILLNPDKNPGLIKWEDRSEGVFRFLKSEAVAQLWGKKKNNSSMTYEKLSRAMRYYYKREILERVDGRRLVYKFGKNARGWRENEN
# Summary of the method: as §1
# [5] = target: SPIB (Homo sapiens, UniProt Q01892 1-262)
# Summary of the method: as §1
# [6] = target: T4, ELK3 (Homo sapiens, UniProt P41970 1-407)
# T4 sequence: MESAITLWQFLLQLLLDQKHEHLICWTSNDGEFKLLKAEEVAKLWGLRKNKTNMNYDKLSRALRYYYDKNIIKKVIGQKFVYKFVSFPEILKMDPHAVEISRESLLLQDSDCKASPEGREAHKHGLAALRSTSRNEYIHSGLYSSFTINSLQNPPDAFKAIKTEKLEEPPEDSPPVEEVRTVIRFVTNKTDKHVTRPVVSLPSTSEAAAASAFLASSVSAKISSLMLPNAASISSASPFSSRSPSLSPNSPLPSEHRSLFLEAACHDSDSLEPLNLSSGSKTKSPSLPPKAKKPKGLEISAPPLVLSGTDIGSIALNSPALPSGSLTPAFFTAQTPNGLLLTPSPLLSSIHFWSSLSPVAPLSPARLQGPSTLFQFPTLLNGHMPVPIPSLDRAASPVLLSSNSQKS
# Summary of the method: as §1
# [7] = target: T5, SPIC (Homo sapiens, UniProt Q8N5J4 1-248)
# T5 sequence: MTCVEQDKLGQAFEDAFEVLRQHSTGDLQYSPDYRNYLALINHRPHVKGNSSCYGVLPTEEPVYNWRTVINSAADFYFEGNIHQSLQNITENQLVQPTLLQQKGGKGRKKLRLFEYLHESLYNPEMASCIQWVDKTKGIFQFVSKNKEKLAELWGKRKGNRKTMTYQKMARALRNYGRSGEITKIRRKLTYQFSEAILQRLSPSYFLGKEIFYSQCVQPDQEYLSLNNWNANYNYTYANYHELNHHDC
# Summary of the method: as §1
# [8] = target: ELF4 (Homo sapiens, UniProt Q99607 1-663)
# Summary of the method: as §1
# [9] = target: T6, ELK4 (Homo sapiens, UniProt P28324-2 1-405)
# T6 sequence: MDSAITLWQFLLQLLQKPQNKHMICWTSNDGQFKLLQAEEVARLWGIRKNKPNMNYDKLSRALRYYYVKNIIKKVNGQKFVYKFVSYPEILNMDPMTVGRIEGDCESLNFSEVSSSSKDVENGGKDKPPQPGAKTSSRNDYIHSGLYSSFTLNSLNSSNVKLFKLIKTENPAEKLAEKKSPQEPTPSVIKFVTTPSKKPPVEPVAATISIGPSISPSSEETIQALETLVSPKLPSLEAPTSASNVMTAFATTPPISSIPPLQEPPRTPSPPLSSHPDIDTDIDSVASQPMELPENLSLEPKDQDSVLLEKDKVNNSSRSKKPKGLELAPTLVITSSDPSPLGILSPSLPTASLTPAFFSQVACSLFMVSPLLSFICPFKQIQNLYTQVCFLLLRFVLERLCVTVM
# Summary of the method: as §1
# [10] = target: T7, ELF3 (Homo sapiens, UniProt P78545 1-371)
# T7 sequence: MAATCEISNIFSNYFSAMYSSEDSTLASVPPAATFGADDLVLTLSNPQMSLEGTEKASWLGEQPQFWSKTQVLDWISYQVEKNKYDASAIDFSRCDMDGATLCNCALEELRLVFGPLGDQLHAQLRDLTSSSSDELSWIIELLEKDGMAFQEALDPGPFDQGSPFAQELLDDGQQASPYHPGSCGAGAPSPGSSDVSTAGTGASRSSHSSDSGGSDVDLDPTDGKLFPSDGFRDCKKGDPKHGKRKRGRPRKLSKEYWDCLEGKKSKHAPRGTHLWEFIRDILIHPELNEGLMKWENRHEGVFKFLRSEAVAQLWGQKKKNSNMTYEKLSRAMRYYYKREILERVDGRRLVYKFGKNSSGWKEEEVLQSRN
# Summary of the method: as §1
# [11] = target: ETV1 (Homo sapiens, UniProt P50549 1-477)
# Summary of the method: as §1
# [12] = target: T8, ETV3L (Homo sapiens, UniProt Q6ZN32 1-361)
# T8 sequence: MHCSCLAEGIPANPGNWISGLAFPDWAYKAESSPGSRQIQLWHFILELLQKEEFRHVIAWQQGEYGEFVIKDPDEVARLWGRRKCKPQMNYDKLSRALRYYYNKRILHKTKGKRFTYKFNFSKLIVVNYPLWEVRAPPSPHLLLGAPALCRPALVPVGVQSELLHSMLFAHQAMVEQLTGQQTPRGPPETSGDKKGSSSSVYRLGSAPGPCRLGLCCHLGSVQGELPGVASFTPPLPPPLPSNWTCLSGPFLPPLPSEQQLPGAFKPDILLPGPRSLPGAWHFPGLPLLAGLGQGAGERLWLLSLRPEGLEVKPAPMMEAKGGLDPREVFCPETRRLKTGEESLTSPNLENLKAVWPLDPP
# Summary of the method: as §1
# [13] = target: T9, ETS2 (Homo sapiens, UniProt P15036 1-469)
# T9 sequence: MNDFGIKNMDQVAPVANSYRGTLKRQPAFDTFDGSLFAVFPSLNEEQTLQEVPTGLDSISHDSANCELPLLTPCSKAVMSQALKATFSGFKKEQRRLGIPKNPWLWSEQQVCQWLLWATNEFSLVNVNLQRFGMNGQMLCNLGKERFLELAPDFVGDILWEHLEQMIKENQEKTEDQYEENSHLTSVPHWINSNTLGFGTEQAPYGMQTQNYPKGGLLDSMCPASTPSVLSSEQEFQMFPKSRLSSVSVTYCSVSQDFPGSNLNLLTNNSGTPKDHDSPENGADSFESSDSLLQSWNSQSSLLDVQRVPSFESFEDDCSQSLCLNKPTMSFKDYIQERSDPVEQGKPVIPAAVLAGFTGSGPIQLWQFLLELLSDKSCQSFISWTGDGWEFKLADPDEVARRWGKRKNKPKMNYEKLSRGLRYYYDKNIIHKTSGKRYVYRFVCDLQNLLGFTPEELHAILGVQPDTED
# Summary of the method: as §1
# [14] = target: T10, SPDEF (Homo sapiens, UniProt O95238 1-335)
# T10 sequence: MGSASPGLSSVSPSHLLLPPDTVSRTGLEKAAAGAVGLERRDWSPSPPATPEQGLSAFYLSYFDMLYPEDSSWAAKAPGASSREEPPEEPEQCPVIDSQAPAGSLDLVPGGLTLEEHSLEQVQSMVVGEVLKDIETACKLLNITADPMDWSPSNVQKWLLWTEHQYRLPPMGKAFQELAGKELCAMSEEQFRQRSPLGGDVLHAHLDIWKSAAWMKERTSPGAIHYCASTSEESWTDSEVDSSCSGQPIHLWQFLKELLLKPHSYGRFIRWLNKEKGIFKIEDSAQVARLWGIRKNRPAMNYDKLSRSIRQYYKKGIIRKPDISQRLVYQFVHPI
# Summary of the method: as §1
# [15] = target: T11, ETV7 (Homo sapiens, UniProt Q9Y603 1-341)
# T11 sequence: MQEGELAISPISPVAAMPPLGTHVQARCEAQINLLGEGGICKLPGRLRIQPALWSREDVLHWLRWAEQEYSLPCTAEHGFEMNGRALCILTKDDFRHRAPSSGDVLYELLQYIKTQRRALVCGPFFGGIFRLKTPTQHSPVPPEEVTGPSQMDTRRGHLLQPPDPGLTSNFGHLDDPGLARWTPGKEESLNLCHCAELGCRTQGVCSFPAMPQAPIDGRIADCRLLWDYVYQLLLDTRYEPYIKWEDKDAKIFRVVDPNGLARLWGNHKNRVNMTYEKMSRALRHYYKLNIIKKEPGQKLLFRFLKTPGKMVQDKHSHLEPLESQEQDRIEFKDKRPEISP
# Summary of the method: as §1
# [16] = target: T12, ETV3 (Homo sapiens, UniProt P41162-2 1-143)
# T12 sequence: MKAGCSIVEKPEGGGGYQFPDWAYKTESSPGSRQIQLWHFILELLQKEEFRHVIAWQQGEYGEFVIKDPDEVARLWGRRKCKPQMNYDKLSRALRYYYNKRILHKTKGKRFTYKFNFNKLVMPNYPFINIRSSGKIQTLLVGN
# Summary of the method: as §1
# [17] = target: ETV6 (Homo sapiens, UniProt P41212 1-452)
# Summary of the method: as §1
# Chain of ETV1 (P50549 whole entry): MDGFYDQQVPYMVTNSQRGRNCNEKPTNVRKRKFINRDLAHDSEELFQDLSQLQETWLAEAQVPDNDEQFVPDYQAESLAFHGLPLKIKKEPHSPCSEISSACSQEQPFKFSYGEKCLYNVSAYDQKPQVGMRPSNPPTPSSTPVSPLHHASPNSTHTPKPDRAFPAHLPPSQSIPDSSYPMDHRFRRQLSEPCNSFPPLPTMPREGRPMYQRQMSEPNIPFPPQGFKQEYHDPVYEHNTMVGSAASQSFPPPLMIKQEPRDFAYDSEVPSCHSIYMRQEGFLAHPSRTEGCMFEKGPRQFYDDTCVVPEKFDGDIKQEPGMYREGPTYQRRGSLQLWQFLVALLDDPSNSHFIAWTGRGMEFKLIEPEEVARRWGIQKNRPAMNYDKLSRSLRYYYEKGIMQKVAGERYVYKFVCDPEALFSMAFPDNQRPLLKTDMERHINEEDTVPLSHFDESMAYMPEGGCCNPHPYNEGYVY
# Chain of ETV6 (P41212 whole entry): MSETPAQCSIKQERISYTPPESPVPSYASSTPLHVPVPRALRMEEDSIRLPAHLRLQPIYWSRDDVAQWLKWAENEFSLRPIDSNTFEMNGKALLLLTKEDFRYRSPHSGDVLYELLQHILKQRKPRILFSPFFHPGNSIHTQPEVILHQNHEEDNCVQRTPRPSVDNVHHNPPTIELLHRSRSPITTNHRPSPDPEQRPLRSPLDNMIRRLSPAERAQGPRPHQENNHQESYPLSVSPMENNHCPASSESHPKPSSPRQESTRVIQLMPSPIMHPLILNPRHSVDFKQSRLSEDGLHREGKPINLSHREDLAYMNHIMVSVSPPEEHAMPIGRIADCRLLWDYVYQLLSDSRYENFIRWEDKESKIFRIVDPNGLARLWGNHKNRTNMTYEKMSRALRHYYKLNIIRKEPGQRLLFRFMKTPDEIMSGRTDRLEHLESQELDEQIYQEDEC
# Chain of ELF1 (P32519 whole entry): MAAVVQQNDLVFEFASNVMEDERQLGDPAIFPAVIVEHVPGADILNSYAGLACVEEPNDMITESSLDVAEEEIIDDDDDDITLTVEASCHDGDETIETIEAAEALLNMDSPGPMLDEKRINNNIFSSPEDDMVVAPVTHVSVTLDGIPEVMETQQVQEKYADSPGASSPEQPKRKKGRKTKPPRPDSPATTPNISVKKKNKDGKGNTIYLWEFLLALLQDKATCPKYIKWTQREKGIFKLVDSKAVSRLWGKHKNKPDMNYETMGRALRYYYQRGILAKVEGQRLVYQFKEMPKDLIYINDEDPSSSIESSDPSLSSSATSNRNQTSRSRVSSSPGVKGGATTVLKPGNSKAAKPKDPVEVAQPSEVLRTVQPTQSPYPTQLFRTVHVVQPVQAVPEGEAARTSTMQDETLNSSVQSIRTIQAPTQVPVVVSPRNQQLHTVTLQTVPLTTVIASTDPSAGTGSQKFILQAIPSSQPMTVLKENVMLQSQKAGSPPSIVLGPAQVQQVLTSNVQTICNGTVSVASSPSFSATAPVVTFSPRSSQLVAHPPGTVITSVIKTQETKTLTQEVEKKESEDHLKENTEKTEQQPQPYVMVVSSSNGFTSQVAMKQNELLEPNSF
# Chain of ELF4 (Q99607 whole entry): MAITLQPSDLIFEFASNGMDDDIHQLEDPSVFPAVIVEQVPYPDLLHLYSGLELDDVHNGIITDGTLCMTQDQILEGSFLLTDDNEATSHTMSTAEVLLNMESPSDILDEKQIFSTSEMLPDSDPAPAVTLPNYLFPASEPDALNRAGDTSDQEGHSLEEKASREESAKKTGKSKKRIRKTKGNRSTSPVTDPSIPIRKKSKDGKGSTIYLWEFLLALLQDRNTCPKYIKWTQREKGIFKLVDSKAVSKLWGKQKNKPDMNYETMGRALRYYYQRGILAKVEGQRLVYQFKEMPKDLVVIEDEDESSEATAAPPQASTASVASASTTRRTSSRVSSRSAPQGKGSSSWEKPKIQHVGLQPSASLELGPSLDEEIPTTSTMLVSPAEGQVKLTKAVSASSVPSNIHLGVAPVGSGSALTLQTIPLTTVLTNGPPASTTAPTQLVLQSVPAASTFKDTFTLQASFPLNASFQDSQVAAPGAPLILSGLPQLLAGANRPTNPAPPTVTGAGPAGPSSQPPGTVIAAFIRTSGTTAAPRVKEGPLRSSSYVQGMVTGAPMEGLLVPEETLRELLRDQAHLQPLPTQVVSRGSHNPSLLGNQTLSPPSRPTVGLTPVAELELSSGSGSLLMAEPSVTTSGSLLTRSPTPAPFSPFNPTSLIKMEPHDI
# Chain of SPIB (Q01892 whole entry): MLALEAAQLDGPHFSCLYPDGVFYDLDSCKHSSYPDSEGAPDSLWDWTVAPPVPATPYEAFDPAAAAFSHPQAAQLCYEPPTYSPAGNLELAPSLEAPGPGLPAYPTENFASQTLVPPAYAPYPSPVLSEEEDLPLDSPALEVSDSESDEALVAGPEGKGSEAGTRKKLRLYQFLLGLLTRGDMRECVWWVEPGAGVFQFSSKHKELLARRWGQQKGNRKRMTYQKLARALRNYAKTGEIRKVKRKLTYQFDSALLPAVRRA
sequence,measurement,setting,value
TAGATA,binding signal,[1],"1.03 fold enrichment (6-mer frequency, TF over GST control)"
same,binding signal,[2],"1.1 fold enrichment (6-mer frequency, TF over GST control)"
same,binding signal,[3],"1.06 fold enrichment (6-mer frequency, TF over GST control)"
same,binding signal,[4],"1.06 fold enrichment (6-mer frequency, TF over GST control)"
same,binding signal,[5],"1.05 fold enrichment (6-mer frequency, TF over GST control)"
same,binding signal,[6],"1.02 fold enrichment (6-mer frequency, TF over GST control)"
same,binding signal,[7],"1.17 fold enrichment (6-mer frequency, TF over GST control)"
same,binding signal,[8],"1.07 fold enrichment (6-mer frequency, TF over GST control)"
same,binding signal,[9],"1.08 fold enrichment (6-mer frequency, TF over GST control)"
same,binding signal,[10],"1.08 fold enrichment (6-mer frequency, TF over GST control)"
same,binding signal,[11],"1.06 fold enrichment (6-mer frequency, TF over GST control)"
same,binding signal,[12],"1.12 fold enrichment (6-mer frequency, TF over GST control)"
same,binding signal,[13],"1.05 fold enrichment (6-mer frequency, TF over GST control)"
same,binding signal,[14],"1.06 fold enrichment (6-mer frequency, TF over GST control)"
same,binding signal,[15],"1.02 fold enrichment (6-mer frequency, TF over GST control)"
same,binding signal,[16],"1.01 fold enrichment (6-mer frequency, TF over GST control)"
same,binding signal,[17],"1.01 fold enrichment (6-mer frequency, TF over GST control)"
